High-throughput results as filed in PubChem.
Pf growth 96h = P. falciparum growth inhibition at 96 hour, primary screen for plastid delayed-death inhibitors; P. falciparum luciferase reporter growth, 96 h; Potency, µM (series often up to 28.7 µM), without a hit: at the top dose activity change, negative = inhibition, most hits filed as inhibitors; actives 6.9% (n = 320,000); AID 504834; note: potency is the fitted concentration of half-maximal effect; % is set by controls: 0 for no effect and ±100 for the full control effect
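Two-generation exposure (96 h) targets delayed-death phenotype. Reporter parasites carrying integrated firefly luciferase, in red cells at 2% hematocrit and 0.05% parasitemia final, kept at 37 C, 5% CO2; luminescence loss indicates inhibition.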
HCMV antiviral = human cytomegalovirus inhibition | actives 4.5% (n = 410,000) | HFF cells, HCMV-luciferase reporter, 72 h; stronger effect = lower value | activity change, negative = inhibition, % at 57.5 µM | AID 1259415; in the data active = activity change below about -60%; inconclusive = no clear call, values can overlap the other calls; inactive = above about -39%; note: % is set by controls: 0 for no effect and ±100 for the full control effect
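Two-dose cell screen: HFF monolayers treated with compounds and infected with luciferase-expressing HCMV at 1 PFU/cell, 72 h at 37C, then lysed for luciferase measurement.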
HCV inhibitor = blocks hepatitis C virus; AID 651820; Huh7.5.1 HCVcc-Cre infection, luciferase reporter, 44 h; actives 3.4% (n = 340,000); Potency, µM (top dose mostly 41.8 µM), without a hit: top-dose activity change, negative = inhibition, usual class: inhibitors; note: potency is the fitted concentration of half-maximal effect; % is set by controls: 0 for no effect and ±100 for the full control effect
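Infectious HCVcc-Cre (~0.5 moi) was added to cells just after compound, with cells seeded 4 h earlier at 1,000 per well. Luciferase activity after 44 h culture reported infection; substrate was incubated 15 min at room temperature before reading.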
SARS PLpro yeast = SARS-CoV PLP inhibition in yeast; AID 485353; actives 0.19% (n = 330,000); Potency, µM (doses to about 32.9 µM), inactives show top-dose activity, positive = growth rescue, usual class: activators; S. cerevisiae expressing SARS-CoV PLpro, growth rescue; calls by dose curve; note: potency is the fitted concentration of half-maximal effect; 0% is about no effect; nearly all actives have a fitted effect of over 55% in size
Pf growth 48h = P. falciparum growth inhibition at 48 hours (one generation) | actives 5.9% (n = 310,000) | P. falciparum luciferase growth in erythrocytes, 48 h | Potency, µM (top dose mostly 28.7 µM), without a hit: top-dose activity change, negative = inhibition, hits mostly inhibitors; note: potency is the fitted concentration of half-maximal effect; % is set by controls: 0 for no effect and ±100 for the full control effect
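Luciferase-expressing P. falciparum in infected erythrocytes (2% hematocrit, 0.1% parasitemia final) in RPMI 1640/0.5% Albumax were exposed to compound for 48 hours at 37 C, 5% CO2; growth read as luminescence.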
Sm TGR inh = S. mansoni TGR enzyme inhibition | purified TGR, DTNB reduction, TNB absorbance 405 nm | actives 3% (n = 360,000) | Potency, µM (doses to about 114 µM), without a hit: top-dose activity change, negative = inhibition, actives largely listed as inhibitors | Q962Y6; note: potency is the fitted concentration of half-maximal effect; % is set by controls: 0 for no effect and ±100 for the full control effect; nearly all actives have a fitted effect of over 60% in size
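First, TGR (20 nM dispensed) and NADPH were mixed with compound. Second, a 15 min room-temperature incubation followed. Third, further NADPH and then DTNB were added to start the reaction. Finally, TNB absorbance was monitored kinetically.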
The depositor's hits bear a star; ? = inconclusive; / = no result given; [ ] = another dose, or the depositor's remark. Compounds with a hit are over-represented: about 15% of the library has one in this group of screens. Unless noted, calls come from the whole dose curve; as a rule, active = well fitted curve in the direction sought with a large enough effect; inconclusive = small, poorly fitted or top-dose-only effect, or another doubt; inactive = no such curve, though single readings can be large; an effect the other way counts as inactive or inconclusive.

SMILES | Pf growth 96h | HCMV antiviral | HCV inhibitor | SARS PLpro yeast | Pf growth 48h | Sm TGR inh
Cc1sc(N2CCN(S(=O)(=O)c3ccc4c(c3)NC(=O)CO4)CC2)nc1-c1ccccc1 | 9.3µM* | 45 | 4% | -11% | ? | -21%
CCn1cc([N+](=O)[O-])c(C(=O)Nc2ccc(Br)cn2)n1 | 34% | 38 | -23% | 2% | 35% | 39%
O=C(CCC1CCCN(C2C3CC4CC(C3)CC2C4)C1)NCc1ccc(F)c(F)c1 (centres undefined) | 4% | -25 | -14% | 1% | -23% | -1%
CCn1c(=N)n(CC(=O)c2ccc(Br)s2)c2ccccc21 | ? | 14 | ? | 0% | ? | 2%
Cc1ccccc1-c1nc(CN(C)C(C)c2ccon2)c(C)o1 (centres undefined) | 2.3µM* | 10 | -24% | 0% | -4% | 20%
CN(CC(=O)Nc1cccc(F)c1)C(=O)c1ccc(COc2ccccc2)cc1 | 6% | ? | ? | -3% | ? | -1%
C=CS(=O)(=O)N(Cc1ccccc1)[C@H](CO)CC(C)C | / | 1 | 19% | / | / | /
Cc1ccc(Cn2c(C(=O)O)c(CNCCc3ccco3)c3ccc(C)cc32)cc1 | / | 49 | / | / | / | -20%
CCOc1ccccc1-c1cc(C(=O)N/N=C/c2ccc(O)c(OC)c2)c2ccccc2n1 | -7% | -33 | -4% | ? | ? | -1%
COc1ccc2oc(=O)c(-c3nc(-c4cc(OC)c(OC)c(OC)c4)no3)cc2c1 | / | -8 | / | / | / | -1%
COc1ccc(N(CC(=O)Nc2ccc(OC)c(Cl)c2)S(=O)(=O)c2c(C)noc2C)cc1 | 27% | -14 | ? | 9% | 8.3µM* | 4%
CCCc1[nH]nc2c1C(c1cc(OC)ccc1F)C(C#N)=C(N)O2 (centres undefined) | ? | 5 | 19% | 7% | ? | ?
CC(/C=N/NC(=O)c1ccncc1)=C\c1ccc(C(C)C)cc1 | 5.2µM* | 34 | -7% | 3% | 4.7µM* | -1%
CCCc1ccc(Oc2cn[nH]c2-c2ccc(O)cc2O)cc1 | -17% | -68* | ? | -17% | ? | -26%
CCCc1nc2c(sc3nc4c(cc32)COC(C)(C)C4)c(=O)n1Cc1ccco1 | / | 27 | ? | -2% | 0% | 35µM*
Cc1c(NC(=O)COc2ccc(C(C)C)cc2)c(=O)n(-c2ccccc2)n1C | 13µM* | -8 | 16% | 0% | 13% | 4%
CCSc1nnc(CNC(=O)C23CC4CC(CC(C4)C2)C3)n1C1CCCCC1 | 7% | 27 | 30% | -9% | 15% | -13%
O=C(NCC(=O)N(c1ccc(F)cc1)C(C(=O)NC1CCCCC1)c1cccnc1)c1ccco1 (centres undefined) | -10% | 0 | 18% | -9% | 5% | 1%
NC(=O)c1nsc(C(=O)N(c2ccc3c(c2)OCCO3)C(C(=O)NCC2CCCO2)c2ccc(F)cc2)c1N (centres undefined) | -3% | -74* | ? | 2% | ? | 11%
CCOc1c(/C=C(\C#N)C(N)=O)c2ccccc2n1CC | 13µM* | -67* | ? | 14% | 4% | -30%
Cc1ccc(S(=O)(=O)Cc2ccc(C(=O)N3CCN(c4cccc(Cl)c4)CC3)o2)cc1 | / | ? | / | / | / | -4%
COc1ccc(CCNC(=O)/C=C/c2ccco2)cc1 | -14% | 23 | -5% | 0% | -7% | 10µM*
COc1ccc([C@H]2N[C@]3(CCCN(Cc4ccc(Cl)cc4)C3=O)[C@H]3C(=O)N(Cc4ccccc4)C(=O)[C@@H]23)cc1 | / | -22 | / | / | / | /
COc1ccc(N(C)C(=O)c2ccc3snnc3c2)cc1 | 10µM* | 10 | 14% | 9% | 0% | -8%
CCCc1c(-c2ccc(Cl)cc2)ncn1CCc1ccccc1OC | / | -61* | / | / | / | /
SMILES | Pf growth 96h | HCMV antiviral | HCV inhibitor | SARS PLpro yeast | Pf growth 48h | Sm TGR inh
O=c1c2c([nH]c3ccccc13)CCCC2 | 1.9µM* | -10 | -2% | -36% | 1.9µM* | 4%
COc1ccccc1NS(=O)(=O)c1ccc(C)c(C(N)=O)c1 | 5.2µM* | -16 | -3% | 1% | 16% | 5%
COc1ccc(CCC(=O)NCCNC(=O)CCc2ccc(OC)cc2)cc1 | 256% | 26 | -7% | -4% | -2% | -12%
CN1CCN(C(=O)c2cnn(-c3ccc(F)cc3F)c2C2CCN(C(=O)OC(C)(C)C)CC2)CC1 | / | ? | / | / | / | 2%
COc1ccc(OC)c(-c2csc(N3CCC(c4ccccc4)CC3)n2)c1 | 19% | 0 | 21% | -1% | 19%[5.75 µM] | 8%
O=C(O[C@@H]1OC2COC(=O)c3cc(O)c(O)c(O)c3-c3c(cc(O)c(O)c3O)C(=O)O[C@@H]([C@H]1O)[C@@H]2O)c1cc(O)c(O)c(O)c1 | -102% | / | ? | 13µM* | -11% | 28µM*
Cc1cccc(C(=O)Nc2nc3c(s2)CCCC3)c1 | / | -13 | / | / | / | 4%
Cc1cc(C)cc(NS(=O)(=O)c2c(C)[nH]c(=O)[nH]c2=O)c1 | 2.1µM* | 5 | 8% | -4% | 12% | 15%
CO/C=C\C=C/c1nnn(-c2ccc(Cl)cc2)n1 | 31% | -64* | -3% | -77% | 39% | 8.9µM*
Cn1ccc2c(-c3ccc(C(=O)O)cc3)cc3c(c21)C1CCC3C1 (centres undefined) | / | 43 | / | / | / | /
COc1ccc(N2CCN(c3ncnc4scc(-c5ccc(F)cc5)c34)CC2)cc1 | 12µM* | -40 | ? | -9% | ? | -15%
CC(=O)N1CCCc2cc(S(=O)(=O)N(C)CC(=O)Nc3cccc(Cl)c3C)ccc21 | / | -25 | / | / | / | 4%
COc1cccc2c1NC1(C)c3cc4c(cc3-n3nncc3CN1C2=O)OCO4 (centres undefined) | / | -11 | / | / | / | /
Cc1cccc(NS(=O)(=O)c2ccc3[nH]c4c(c3c2)CCCCCC4)c1 | / | -103* | / | / | / | 8%
CCOc1ccc2nc(SCC(=O)Nc3nonc3C)[nH]c2c1 | ? | 9 | 20% | 0% | 26% | 18%
Cc1ccc(OCCn2cccc2/C=C2/C(=O)NC(=O)N(Cc3ccco3)C2=O)cc1 | ? | ? | 10% | 4% | 36% | 14µM*
COc1ccc(-c2ccc(CN3C(CC(C)C)C(=O)N(Cc4cn(CCC5OCCO5)nn4)CCS3(=O)=O)cc2)cc1OC (centres undefined) | / | -62* | / | / | / | /
COc1cc(-c2c(C#N)c(N)nc(SCc3ccncc3)c2C#N)cc(OC)c1OC | ? | -7 | 6% | -3% | 13µM* | -1%
O=S(=O)(Cc1ccccc1)Nc1ccc(S(=O)(=O)N2CCCC2)cc1 | 5% | -18 | 3% | 0% | 2.3µM* | -1%
Cc1c(C(=O)N2CCN(c3ccc([N+](=O)[O-])cc3)CC2)sc2ncn(CC(=O)N3CCOCC3)c(=O)c12 | ? | -80* | -26% | 5% | -29% | 15%
CC(C)(C)OC(=O)NCCCC[C@H](NC(=O)c1[nH]cnc1C(=O)Nc1ccc(CNC(=O)OC(C)(C)C)cc1)C(=O)OC(C)(C)C | 3.3µM* | -10 | -15%[8.37 µM] | 4% | 3.3µM* | -4%
